Inconclusive results are not listed. Entries that show only a call come without a potency. A number with no mark means an inactive call. Active and inactive are the calls of the source. Calls come from the whole dose curve; as a rule, active = well fitted curve in the direction sought with a large enough effect; inconclusive = small, poorly fitted or top-dose-only effect, or another doubt; inactive = no such curve, though single readings can be large; an effect the other way counts as inactive or inconclusive.
Assay: qHTS of pediatric cancer cell lines to identify multiple opportunities for drug repurposing: Primary screen for Rh18 cells (AID 1347102); note: nearly all actives have a fitted effect of over 65% in size
Conditions: Rh18 rhabdomyosarcoma viability, CellTiter-Glo luminescence, 48 h; series mostly up to 46 µM
Outline: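 Cells (500-1,000/well) in growth media were settled 5 h at 37 degrees C, then given compounds for 48 h. Viability was read as CellTiter-Glo luminescence. Primary runs used MIPE at 11 points (0.78 nM-46 µM) and NPC at 8 points (0.59 nM-46 µM); follow-ups used 11 points.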

Structure (SMILES)	Potency	activity change, negative = cytotoxic
O=C1c2c(O)cccc2Cc2cccc(O)c21	inactive	
CC1(C)OC(=O)NC1=O	inactive	
CCOc1ccc2ccccc2c1C(=O)N[C@@H]1C(=O)N2[C@@H]1SC(C)(C)[C@@H]2C(=O)O	inactive	
CC1(C)CO[C@@H](CC(=O)O)CN1	inactive	
CCCCC(CC)COC(=O)c1ccccc1O (centres undefined)	inactive	
CCN(CC)C(=O)Nc1ccc(OCC(O)CNC(C)(C)C)c(C(C)=O)c1 (centres undefined)	inactive	
C[C@@H]1CN(c2c(F)c(F)c3c(=O)c(C(=O)O)cn(C4CC4)c3c2F)C[C@H](C)N1	inactive	
COc1ccc(S(=O)(=O)Nc2nnc(CC(C)C)s2)cc1	inactive	
CC(=O)CCC(=O)O	inactive	
CN(C)CC[C@@H](c1ccc(Cl)cc1)c1ccccn1	inactive	
NC(=O)NC(=O)Cc1ccccc1	inactive	
CC1=C(C/C=C(\C)CCC[C@H](C)CCC[C@H](C)CCCC(C)C)C(=O)c2ccccc2C1=O	inactive	
COc1ccccc1O	inactive	
N[C@H]1C(O)O[C@H](CO)[C@@H](O)[C@@H]1O (some centres undefined)	inactive	
C[C@@H](O)[C@H](N)C(=O)O	inactive	
C[C@@H]1CCN(C(=O)[C@H](CCCN=C(N)N)NS(=O)(=O)c2cccc3c2NC[C@H](C)C3)[C@@H](C(=O)O)C1	inactive	
Nc1ccc(S(=O)(=O)Nc2ccccc2)cc1	inactive	
NCCNCCNCCNCCN		-4.13% [at 9.22 µM]
C[C@H](N)[C@H](O)c1cccc(O)c1	inactive	
O=C(Oc1ccccc1C(=O)O)c1ccccc1O	inactive	
Nc1ccc(S(=O)(=O)NC(=O)c2ccccc2)cc1	inactive	
O=C1O[C@H]([C@@H](O)CO)C(O)=C1O	inactive	

Assay: qHTS of pediatric cancer cell lines to identify multiple opportunities for drug repurposing: Primary screen for OHS-50 cells (AID 1347103); note: nearly all actives have a fitted effect of over 40% in size
Conditions: OHS-50 osteosarcoma viability, CellTiter-Glo luminescence, 48 h; series mostly up to 57.3 µM
Outline: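 Cells (500-1,000/well) rested 5 h, then received compounds for 48 h; metabolically active cells were measured by CellTiter-Glo luminescence. Final concentrations spanned up to 46 µM (MIPE, 11-point) or 0.59 nM-46 µM (NPC, 8-point) in primary screens, 11-point in follow-ups.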

Structure (SMILES)	Potency	activity change, negative = cytotoxic
C=CCn1c(=O)n([C@@H]2O[C@H](CO)[C@@H](O)[C@H]2O)c2nc(N)[nH]c(=O)c21	inactive	
O=C1c2c(O)cccc2Cc2cccc(O)c21	inactive	
CC1(C)OC(=O)NC1=O	inactive	
CCOc1ccc2ccccc2c1C(=O)N[C@@H]1C(=O)N2[C@@H]1SC(C)(C)[C@@H]2C(=O)O	inactive	
CC1CC(OC(=O)C(O)c2ccccc2)CC(C)(C)N1C (centres undefined)	inactive	
OCC(CO)N[C@H]1C[C@](O)(CO)[C@@H](O)[C@H](O)[C@H]1O	inactive	
CCn1cc(C(=O)O)c(=O)c2cnc(N3CCNCC3)nc21	inactive	
CC1(C)CO[C@@H](CC(=O)O)CN1	inactive	
CCCCC(CC)COC(=O)c1ccccc1O (centres undefined)	inactive	
CCN(CC)C(=O)Nc1ccc(OCC(O)CNC(C)(C)C)c(C(C)=O)c1 (centres undefined)	inactive	
C[C@@H]1CC[C@@]2(OC1)O[C@H]1C[C@H]3[C@@H]4CC[C@H]5C[C@@H](O)CC[C@]5(C)[C@H]4CC(=O)[C@]3(C)[C@H]1[C@@H]2C		9.93% [at 6.18 µM]
C[C@@H]1CN(c2c(F)c(F)c3c(=O)c(C(=O)O)cn(C4CC4)c3c2F)C[C@H](C)N1	inactive	
Cc1ccc(C(C)C)cc2c(C)ccc1-2	inactive	
Cc1cc(O)cc2c1O[C@](C)(CCC[C@H](C)CCC[C@H](C)CCCC(C)C)CC2	inactive	
COc1ccc(S(=O)(=O)Nc2nnc(CC(C)C)s2)cc1	inactive	
CC(=O)CCC(=O)O	inactive	

Structure (SMILES)	Potency	activity change, negative = cytotoxic
CN(C)CC[C@@H](c1ccc(Cl)cc1)c1ccccn1	inactive	
NC(=O)NC(=O)Cc1ccccc1	inactive	
COc1ccccc1O	inactive	
Nc1nc2c(ncn2CCC(CO)CO)c(=O)[nH]1	inactive	
N[C@H]1C(O)O[C@H](CO)[C@@H](O)[C@@H]1O (some centres undefined)	inactive	
C[C@@H](O)[C@H](N)C(=O)O	inactive	
CC1(C)[C@@H]2CC[C@@]1(C)C(=O)C2	inactive	
C[C@@H]1CCN(C(=O)[C@H](CCCN=C(N)N)NS(=O)(=O)c2cccc3c2NC[C@H](C)C3)[C@@H](C(=O)O)C1	inactive	
Nc1ccc(S(=O)(=O)Nc2ccccc2)cc1	inactive	
Oc1cccc(O)c1	inactive	
NCCNCCNCCNCCN		-3.79% [at 11.5 µM]
C[C@H](N)[C@H](O)c1cccc(O)c1	inactive	
O=C(Oc1ccccc1C(=O)O)c1ccccc1O	inactive	
Nc1ccc(S(=O)(=O)NC(=O)c2ccccc2)cc1	inactive	
Cc1cc2nc3c(=O)[nH]c(=O)nc-3n(C[C@H](O)[C@H](O)[C@H](O)CO)c2cc1C	inactive	
O=C1O[C@H]([C@@H](O)CO)C(O)=C1O	inactive	

Source: PubChem BioAssay (NCATS)
